Results taken from PubChem BioAssay (Tox21).
Results filed as inconclusive are left out. Values without a mark were called inactive. Active and inactive are the calls of the source. The call rests on the fitted dose curve; in most records, active means well fitted inhibition curve with a large enough effect in the signal ratio in the repeat runs (not every such curve was filed as active); inconclusive means weak or mixed curves, or effect the other way; inactive means no such curve, though single readings can be large or run the other way; the % refers to the signal ratio.

Each molecule was assayed against Vitamin D3 receptor (Homo sapiens) (UniProt P11473) (assay: qHTS assay to identify small molecule antagonists of the vitamin D receptor (VDR) signaling pathway (AID 743223)). Details: VDR-UAS-bla HEK293T, beta-lactamase FRET ratio, 16 h; series mostly up to 61 µM.
Source text: U.S. Tox21 Program National Center for Advancing Translational Sciences [NCATS] NIH Chemical Genomics Center [NCGC] U.S. Environmental Protection Agency [EPA] National Institutes of Environmental Health Sciences [NIEHS] National Toxicology Program [NTP] U.S. Food and Drug Administration [FDA] Tox21 Assay Overview: The vitamin D receptor (VDR), a member of nuclear hormone receptor superfamily, plays a critical role in calcium homeostasis and bone metabolism. It is also involved in cell differentiation and growth, and thrombogenicity.
Tox21 Assay Protocol Summary: VDR-bla cells were dispensed at 2,000 cells/5 uL of assay medium per well into black wall/clear-bottom 1536-well plates using a Multidrop Combi (Thermo Fisher Scientific, Waltham, MA) dispenser. After the assay plates were incubated at a 37C and 5% CO2 for 4 h, 23 nL of compounds dissolved in DMSO, positive controls or DMSO only was transferred to the assay plate by a Pintool station (Kalypsys, San Diego, CA), followed by addition of 1 uL of 1alpha, 25-Dihydroxy Vitamin D3 (3 nM, final concentration in the wells) using a Bioraptr Flying Reagent Dispenser (FRD) workstation (Beckman Coulter, Indianapolis, IN). The plates were incubated at 37C and 5% CO2 for 16 h, and then 1 uL of LiveBLAzerTM B/G FRET substrate was added using a Bioraptr FRD. The plates were incubated at room temperature for 2 h and fluorescence intensity was measured by an Envision plate reader (PerkinElmer, Shelton, CT).
On the % scale 0 is the no-effect control and ±100 the full control effect.

Sequence of Vitamin D3 receptor (Homo sapiens) (P11473 whole entry, looked up): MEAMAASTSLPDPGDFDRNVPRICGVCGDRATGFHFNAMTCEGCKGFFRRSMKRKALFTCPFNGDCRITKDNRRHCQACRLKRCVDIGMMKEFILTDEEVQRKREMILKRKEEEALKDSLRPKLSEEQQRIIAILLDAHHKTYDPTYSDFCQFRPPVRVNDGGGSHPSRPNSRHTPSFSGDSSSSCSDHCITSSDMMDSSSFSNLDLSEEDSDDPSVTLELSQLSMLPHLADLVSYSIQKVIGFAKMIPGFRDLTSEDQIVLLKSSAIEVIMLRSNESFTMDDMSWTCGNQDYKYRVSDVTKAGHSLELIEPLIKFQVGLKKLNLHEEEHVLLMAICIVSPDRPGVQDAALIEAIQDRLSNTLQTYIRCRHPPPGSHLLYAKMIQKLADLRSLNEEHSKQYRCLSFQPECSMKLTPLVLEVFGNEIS

Row | Compound | outcome | activity change, negative = inhibition
1 | C/C=C/C(=O)CCCC | inactive | 
2 | CCCCCCCCOCCC#N | inactive | 
3 | Cc1cc2c(cc1CC(=O)c1sccc1S(=O)(=O)Nc1onc(C)c1Cl)OCO2 | inactive | 
4 | Cc1nnc(C(=O)NC(C)(C)c2nc(C(=O)NCc3ccc(F)cc3)c(O)c(=O)n2C)o1 | inactive | 
5 | CN1CCN(C(=O)C2CCCCC2)CC1 | inactive | 
6 | c1cc2ccc3ccc4ccc5cccc6c(c1)c2c3c4c56 |  | -9.77% [at 3.11 µM]
7 | CCCCCCCCC1CO1 (stereo not given) | inactive | 
8 | O=C(O)/C=C(\CC(=O)O)C(=O)O | inactive | 
9 | CCOC(=O)CN1CCCC1=O | inactive | 
10 | CCCCCC(CC)OC(=O)CCCOc1ccc(Cl)cc1Cl (stereo not given) | inactive | 
11 | C[C@H]1COc2c(C3(N)CC3)c(F)cc3c(=O)c(C(=O)O)cn1c23 | inactive | 
12 | NNC(=O)CCCCC(=O)NN | inactive | 
13 | CCNC(=O)C(C)OC(=O)Nc1ccccc1 (stereo not given) | inactive | 
14 | Nc1cc(S(=O)(=O)O)ccc1O | inactive | 
15 | CN1C(CCl)Nc2cc(Cl)c(S(N)(=O)=O)cc2S1(=O)=O (stereo not given) | inactive | 
16 | CSC(=O)c1cccc2nnsc12 | inactive | 
17 | CCO[Si](CC(C)C)(OCC)OCC | inactive | 
18 | C=CCCCCCCCCCCCCCC | inactive | 
19 | CC(C)(C)OC(=O)c1ccccc1C(=O)O | inactive | 
20 | CC(C)(C)OC=O | inactive | 

Row | Compound | outcome | activity change, negative = inhibition
21 | O=C(CCBr)N1CCN(C(=O)CCBr)CC1 | inactive | 
22 | CC1(C)C(=O)C(C)(C)C1=O | inactive | 
23 | O=C(O)CCCCCCCCCC(=O)O | inactive | 
24 | CC(C)(O)CCCC1=CCC(C=O)CC1 (stereo not given) | inactive | 
25 | C=CC(=O)CC | inactive | 
26 | O=C1Nc2ccccc2C1=O | inactive | 
27 | O=c1[nH]c(=O)c2cn[nH]c2[nH]1 | inactive | 
28 | O=Cc1ccccc1S(=O)(=O)O | inactive | 
29 | N=C(N)S(=O)O | inactive | 
30 | CN(C)CCCN(C)C |  | -1.32% [at 6.95 µM]
31 | NC[C@H]1O[C@H](O[C@H]2[C@H](O)[C@@H](O[C@H]3O[C@H](CO)[C@@H](O)[C@H](N)[C@H]3O)[C@H](N)C[C@@H]2N)[C@H](N)[C@@H](O)[C@@H]1O | inactive | 
32 | CCOC(=O)CC(C(C)=O)C(C)=O | inactive | 
33 | CC(=O)SC[C@@H](C)C(=O)N1CCC[C@H]1C(=O)N[C@@H](Cc1ccccc1)C(=O)O | inactive | 
34 | CCCCCCCCS(=O)(=O)O | inactive | 
35 | O=C(O)P(=O)(O)O | inactive | 
36 | O=P(O)(O)C(O)(Cc1cccnc1)P(=O)(O)O | inactive | 
37 | O=C1CCCc2c(O)cccc21 | inactive | 
38 | COC(=O)C(c1ccccc1Cl)N1CCc2sccc2C1 (stereo not given) | inactive | 
39 | N#Cc1cc(NC(=O)C(=O)O)c(Cl)c(NC(=O)C(=O)O)c1 | inactive | 
40 | CC(=O)c1c(C)cc(C(C)(C)C)cc1C | inactive | 
